Experimental data published in ChEMBL document CHEMBL3988442, “University of Dundee, Small-Polar-MMV Screening Library” (2021).
In all, about 48,000 compounds went through this assay and about 13,000 (27%) showed an effect of 50% or more. This is one part of the list.

tested on: Wolbachia pipientis; experiment: Anti-Wolbachia Cell-Based Screen; type: functional; set-up: scale not given: in the data most compounds retested in dose-response had high values; settings: 5 µM

| SMILES | Percent Effect [%] |
| --- | --- |
| O=C(O)C(F)(F)F.O=C(c1cocn1)N1CCC2(CC1)CC(Oc1ccccn1)CO2 (stereo not drawn) | 3.532 |
| COc1ccccc1OC1CN(Cc2ccc(C(=O)O)cc2)C1 | -24.62 |
| Cc1ccc(C(=O)N2CC[C@H](Oc3cccnc3C)[C@@H](O)CC2)s1 | 123.3 |
| CCOC(=O)C1CN(S(=O)(=O)C2CC2)Cc2ncn(CC)c21 (stereo not drawn) | -2.058 |
| Cc1cc(NC2CCN(c3ccc(F)cc3)CC2)n2nc(C)cc2n1 | -5.138 |
| O=C(NCc1ccco1)[C@@H]1CCO[C@@H]2CCN(c3ccncn3)C[C@H]21.O=C(O)C(F)(F)F | -22.24 |
| O=C(O)C(F)(F)F.O=S(=O)(C1CC1)N1CCC2(CCN(Cc3nccs3)CC2)CC1 | -4.722 |
| Cc1nc(-c2nnc[nH]2)sc1C(=O)N(Cc1cccnc1)C1CC1 | 1.946 |
| O=C1Nc2ccccc2CN(CC2CC2)C12CCNC2 (stereo not drawn) | 99.74 |
| COCCN1CCc2cc(C(=O)NC(C)C)c(NCC(C)C)nc2CC1.O=C(O)C(F)(F)F.O=C(O)C(F)(F)F | 1.817 |
| CC(NC(=O)c1ccoc1)C(=O)N(C)Cc1ccsc1 (stereo not drawn) | 8.82 |
| O=C(c1cnnn1-c1ccccc1)N1CCCC(c2ccn[nH]2)C1 (stereo not drawn) | 106 |
| Cn1cc(Br)cc(NC(=O)Cc2cccs2)c1=O | -8.828 |
| O=S(=O)(C1CC1)N1CCC2(CC1)COC(COc1ccccn1)C2 (stereo not drawn) | 3.051 |
| Cc1nc(CN(C)Cc2cn[nH]c2-c2ccc(F)cc2)c[nH]1 | 20.15 |
| CN(Cc1n[nH]c(=O)n1Cc1ccccc1F)S(C)(=O)=O | -17.4 |
| CCOCc1nn(CC2CC2)c2c1CN(Cc1cccs1)CC2.O=C(O)C(F)(F)F.O=C(O)C(F)(F)F | 105 |
| CCS(=O)(=O)N1CCC(Nc2ccc(C#N)cc2F)CC1 | 19.57 |
| COCCO[C@H]1CCN(C(=O)c2ccno2)[C@H]1Cc1cnn(C)c1 | -8.767 |
| CC(C)COC(C)C(=O)NCCNC(=O)C(C)C (stereo not drawn) | 90.67 |
| COc1ncnc(N(C)C)c1NC(=O)c1cscc1C | -1.164 |
| Cc1noc(C(C)C)c1C(=O)NCC(c1cccc(F)c1)N(C)C (stereo not drawn) | -3.913 |

| SMILES | Percent Effect [%] |
| --- | --- |
| CCC1=N[C@@]2(CC[C@@H]3CN(S(=O)(=O)CC(C)C)C[C@@H]32)C(=O)N1CC | 2.129 |
| CN1CCCC2(CCN(C(=O)Cn3ncc4ccccc4c3=O)C2)C1=O (stereo not drawn) | 88.86 |
| Cc1nc(CN2CCCCC2Cn2cccn2)nc2ccccc12 (stereo not drawn) | -7.431 |
| Cc1ncsc1CN1CC2(CCCC2)CC1=O | -13.29 |
| COc1ccccc1CN1C(=O)O[C@@H]2CN(c3nccs3)C[C@@H]21 | -9.448 |
| CCCN(C)CC1CCN(c2ncc(Br)cn2)C1 (stereo not drawn) | -2.862 |
| CCc1nc(CCNC(=O)Nc2cc(C(N)=O)sc2C)cs1 | 34.11 |
| CCOCCCNC(=O)CN(c1ccc(C)c(C)c1)S(C)(=O)=O | 99.16 |
| Cn1nc(CNC(=O)c2ccc(Cl)cc2)c2c1CCOC2 | -28.17 |
| COCCN1C2(CCN(CC3CC3)C2)c2ccccc2S1(=O)=O.O=C(O)C(F)(F)F (stereo not drawn) | 102.4 |
| Cc1ncc2c(n1)CN(C(C(N)=O)c1ccc(F)cc1)CC2 (stereo not drawn) | -2.692 |
| CC(C)c1nc(CN2CCCC2CN2CCCC2)cs1 (stereo not drawn) | 11.4 |
| NC(=O)COc1ccc(C2NC(=O)CN2Cc2ccc(Br)cc2)cc1 (stereo not drawn) | 110.3 |
| COCCN1C2(CCN(C(=O)c3cccs3)C2)c2ccccc2S1(=O)=O (stereo not drawn) | 112.6 |
| CN1CC[C@H](N(Cc2ccccc2)CC2CC2)C[C@H](O)C1 | 101.2 |
| CN(C)C(=O)[C@H]1C[C@@H]2CN(CCc3ccccc3)C[C@H]1O2.O=C(O)C(F)(F)F | 12.58 |
| CCC(=O)N1CCCC1C(=O)N1CCC(Cc2ccc(F)cc2)CC1 (stereo not drawn) | 110.1 |
| O=C(c1ccccc1OCC1CC1)N1CCCC(n2ccnc2)C1 (stereo not drawn) | 8.934 |
| CC(C)N1CCCC(C(=O)N2CCN(c3nsc4ccccc34)CC2)C1 (stereo not drawn) | 104.9 |
| CCC(CNC(=O)C1CCC1)(OC)c1ccccc1 (stereo not drawn) | -1.894 |
| Cc1cccc(C(=O)N2CC[C@@H]3[C@H]2CCC(=O)N3c2ccccc2)n1.O=C(O)C(F)(F)F | -24.35 |
| CSCCc1c(-c2ccccc2)ncn1CC(C)(C)N1CCCC1 | -6.465 |

| SMILES | Percent Effect [%] |
| --- | --- |
| CC(C)N1Cc2cccc(NCC(=O)N(C)C3CCCCC3)c2C1 | -12.78 |
| Cc1cccc2nc(CSCC(=O)Nc3nnc(C(C)C)s3)cc(=O)n12 | 122.4 |
| CCCC(=O)N1CCCC(c2cc3cccnc3c(O)n2)C1 (stereo not drawn) | 167 |
| O=C(NCc1cccnc1)C1CN(c2cnc3ccccc3n2)CCN1 (stereo not drawn) | -3.228 |
| CCC(CC)(CNC(=O)OC(C)(C)C)NC(=O)C1CC1 | 0.8539 |
| CCN1CCC(NC(=O)NC2CCOc3ccc(Br)cc32)CC1 (stereo not drawn) | -7.217 |
| Cc1ccc(NCCNC(=O)c2cc(CC(C)C)n[nH]2)nn1 | 121 |
| CN1[C@H]2CC[C@@H]1CN(C(=O)c1sccc1S(N)(=O)=O)CC2 | -9.156 |
| CCN1CCCC1(C)c1nc(C)cc(N)n1 (stereo not drawn) | 113.3 |
| CC1CN(C(=O)CN(Cc2ccccc2Br)C2CC2)CCO1 (stereo not drawn) | 15.13 |
| CNC(=O)[C@@H]1[C@H]2CN(Cc3ccoc3)CCN2C[C@H]1c1ccccc1 | 117.2 |
| NC(=O)CN(CC(=O)NCc1cccc(Cl)c1)C1CCCC1 | 3.155 |
| CCOc1cccc(CNCc2ccc(NC(=O)NC(C)C)cc2)c1 | 132 |
| Cc1occc1C(=O)N1Cc2nccn2CC(CN2CCOCC2)C1.O=C(O)C(F)(F)F (stereo not drawn) | -15.88 |
| CCc1ncc2c(n1)CN(C(=O)CCCc1ccc(OC)cc1)C2 | -1.775 |
| c1cn(Cc2nnc(C3CCN(C4CCOCC4)CC3)n2C2CC2)cn1 | 2.986 |
| Cc1cc(C)n(-c2nc(C(=O)NCCS(=O)(=O)N3CCCCC3)cs2)n1 | 95.89 |
| Cc1ccc(CN2CC[C@H]3C[C@H](c4nc(C5CC5)cs4)O[C@@H]3C2)o1 | 7.352 |
| Cc1ccc(NC2CCN(C(=O)COc3cccnc3)CC2)nn1 | 0.9961 |
| O=C(NCCN1CCCCC1)C(c1ccccc1)N1CCCC1 (stereo not drawn) | 103.1 |
| CC1CCC(NS(=O)(=O)CC(=O)NCC2CCC2)CC1 (stereo not drawn) | 101.5 |
| CCN(CC)C(=O)CNC(=O)c1cnc(-c2ccccc2)nc1 | 0.8892 |

| SMILES | Percent Effect [%] |
| --- | --- |
| O=C1N[C@@H]2CCN(C(=O)C3CCCC3)[C@@H]2C(=O)N1c1ccc(F)cc1 | -1.999 |
| c1nc(N2CCCC(Cn3cncn3)C2)c2sccc2n1 (stereo not drawn) | 164.6 |
| O=c1cc2c(nn1CN1CCN(c3cccc(Cl)c3)CC1)CCC2 | -5.597 |
| COCc1ccccc1C(=O)NCCCN1CCCC1C(=O)N(C)C (stereo not drawn) | -20.3 |
| NC(=O)N1CCCC(C(=O)N2CCN(c3nsc4ccccc34)CC2)C1 (stereo not drawn) | 111.8 |
| Cc1nc(CN2CCCC(NCc3c(C)nc4sccn34)C2)no1 (stereo not drawn) | -4.535 |
| Cc1cc(C(=O)N2CCCC2Cn2nc(C)cc2C)on1 (stereo not drawn) | -0.3102 |
| CN(C)C[C@H]1CC[C@@H](Cc2ccc3c(cnn3C)c2)O1 | 15.72 |
| COCC(=O)N1CCCC(C)(c2nncn2C)C1 (stereo not drawn) | 100.7 |
| Cc1nc(C)c(C)c(NCc2cnn3cccnc23)n1 | -1.599 |
| COC(C)c1nc(CN2CCCNCC2)cs1 (stereo not drawn) | 4.679 |
| CCOCC1CN(CCOCc2ccccc2)Cc2c1cnn2C (stereo not drawn) | -3.92 |
| Cn1c(CO)nnc1CC1CCN(Cc2ccc(C#N)cc2)CC1 | 25.57 |
| CC(=O)c1c(F)cccc1NC1CCN(C(=O)C2CCCCC2)CC1 | 1.543 |
| Clc1ccccc1-c1nc(CNCCn2cccn2)cs1 | -5.873 |
| CC(=O)NC[C@]1(O)CCN(C(=O)c2ccc(C)c(F)c2)C[C@H]1O | 111.8 |
| COc1cccc(-c2csc(Cn3ccc(=O)[nH]c3=O)n2)c1 | -10.2 |
| CN(CCN1CCOCC1)C(=O)CCCOCCc1ccccc1 | 6.061 |
| CC(C(=O)Nc1ccc(N2CCCCC2)nc1)n1ccnc1 (stereo not drawn) | 105.1 |
| CCn1nc(C)c(NC(=O)c2cc(NC(=O)C(C)C)n(C)n2)c1C | 2.528 |
| O=C(c1ncccc1O)N1CCN(Cc2ccco2)C(CCO)C1 (stereo not drawn) | -8.878 |
| O=c1cc(Cn2cncn2)nc2n1CCCN(Cc1ccco1)C2 | -4.032 |

| SMILES | Percent Effect [%] |
| --- | --- |
| Cc1noc(C(C)C)c1C(=O)NCc1ccc(N(C)C)c(F)c1 | 78.48 |
| COCCN(C)C[C@H]1CC[C@@H](Cc2ccc3c(cnn3C)c2)O1 | -8.226 |
| Fc1ccc(C(CNc2ccncn2)N2CCCCC2)cc1 (stereo not drawn) | 113.6 |
| COCCC1(C(=O)O)CCCN(CC(=O)NCCc2ccccc2)C1 (stereo not drawn) | -1.604 |
| CCC(C)Nc1ccc2c(c1)C1(CCOCC1)C(=O)N2c1ccccc1 (stereo not drawn) | 13.06 |
| CCc1ncncc1C(=O)N1CCOC(c2nc(C)n[nH]2)C1 (stereo not drawn) | 2.402 |
| COCCCNC(=O)Cn1nnc(-c2cc3ccccc3o2)n1 | -9.995 |
| Cc1cc(=O)[nH]c(SC(C)C(=O)N2CCC(c3ncc[nH]3)CC2)n1 (stereo not drawn) | -1.396 |
| Cn1cnnc1CNC(=O)C1CCCN(Cc2cccc(F)c2)C1 (stereo not drawn) | -3.668 |
| COc1ccccc1NC(=O)CSC1CCc2ccccc2NC1=O (stereo not drawn) | 14.42 |
| O=C(O)C(F)(F)F.O=C(O)C(F)(F)F.O=C1NC2(CCN(Cc3nccs3)CC2)CC1c1ccncc1 (stereo not drawn) | -14.31 |
| O=C(NCC1(C(=O)O)CCC1)c1nnn(-c2ccc(F)cc2)c1C1CC1 | 4.547 |
| CC(C)N1CCC(CC(=O)NC(C(=O)O)c2cc(F)ccc2F)CC1 (stereo not drawn) | 9.298 |
| CC(C)N1CCC(C(=O)N(C)C(C)c2ccon2)CC1 (stereo not drawn) | -1.072 |
| COCC1c2c(cnn2C)CCN1C(=O)c1ccc2c(c1)OCO2 (stereo not drawn) | 20.59 |
| CCOC(=O)[C@]12CCCN(Cc3cccs3)C[C@H]1CN(C(C)=O)C2.O=C(O)C(F)(F)F | 93.24 |
| CCc1nnc(CNCC2CCCN2c2cccnn2)o1 (stereo not drawn) | 6.974 |
| COCC(C)NC(=O)Nc1cc(-c2ccccc2C)nn1CCO (stereo not drawn) | -26.76 |
| O=C1CCNc2cc3c(cc2CN1CC1CC1)OCO3 | 89.98 |
| CN(c1ncc(S(N)(=O)=O)s1)C1CCc2ccccc21 (stereo not drawn) | 0.8223 |
